Bioassay records from PubChem BioAssay.
Compounds with a hit are over-represented: about 0.51% of the library has one in this group of screens.
FMDV Renilla = FMDV antiviral activity by Renilla signal; Potency, µM (doses to about 57.5 µM), for the others: top-dose activity change, negative = inhibition, hits mostly inhibitors; actives 0.32% (n = 120,000); FMDV replicon cells, Renilla luciferase signal; further: nearly all actives have a fitted effect of over 55% in size
FMDV FLuc = shows antiviral activity against foot and mouth disease virus; Potency, µM (top dose mostly 57.5 µM), without a hit: at the top dose activity change, negative = inhibition, hits mostly inhibitors; actives 0.23% (n = 120,000); FMDV antiviral cell assay, firefly luciferase signal; further: nearly all actives have a fitted effect of over 60% in size
Starred values were filed as active, the others as inactive; ? = inconclusive; ! = not active in a repeat; [ ] = dose if it differs, or a comment. The call rests on the fitted dose curve. On the % scale 0 is the no-effect control and ±100 the full control effect; potency means the concentration at half of the fitted maximal effect.

SMILES	FMDV Renilla	FMDV FLuc
Brc1ccc(OCc2ccccc2)c(CNCC2CCNCC2)c1	-26%	-25%
Cc1ccc2c(CN3CCN(C(=O)c4cccc(F)c4)CC3)cc(=O)oc2c1	1%	17%
CC(C)c1ccc(Nc2ncccc2[N+](=O)[O-])cc1	-20%	163%
CCn1c(COc2ccccc2Cl)nnc1SCc1cc(=O)c2cc(C(N)=O)ccc2[nH]1	-1%	-6%
CC(=O)Nc1ccc(S(=O)(=O)N2CCC(Oc3ccc(-n4cnnn4)cc3)CC2)cc1	13%	-3%
CCS(=O)(=O)N1CCc2cc(C(=O)Nc3cc(Cl)ccc3C)ccc21	4%	23%
CCOc1ccc(-c2nc(CSCC(=O)N3CCN(c4ccc(F)cc4)CC3)c(C)o2)cc1	-5%	-1%
c1ccc(CNNc2ccccc2)cc1	3%	12%
COC1CC(OC2CCC3(/C=N/O)[C@H]4CCC5(C)C(C6=CC(=O)OC6)CCC5(O)[C@@H]4CCC3(O)C2)OC(C)C1O (stereo partly specified)	0.35µM*	?
CCc1ccc2oc(C(=O)NCCc3ccc(OC)c(OC)c3)cc(=O)c2c1	?	35µM*
Cc1nc2sccn2c1-c1csc(Nc2cccc(Cl)c2C)n1	35µM*	?
N#Cc1ccc(Oc2ccccc2Oc2ccc(C#N)c(C#N)c2)cc1C#N	15%	23%
Cc1cc(C)cc(NC(=O)C2CCN(c3nnc(-n4c(C)ccc4C)s3)CC2)c1	-3%	22%
CCc1c(C)sc(NC(=O)C(F)(F)C(F)(F)C(F)(F)F)c1C#N	10µM*	?
CS(=O)(=O)N1CCc2cc(C(=O)Nc3ccc(C(F)(F)F)cc3)ccc21	32µM*	?
Cc1nc(N2CCC(C(=O)Nc3cccc(Cl)c3C)CC2)c2c(C)c(C)oc2n1	-3%	-3%
CCCOc1ccc2ccccc2c1CN(C)C(=O)Cc1n[nH]c(=O)c2ccccc12	?	25µM*
COc1ccc2c(c1)c(CC(=O)Nc1cc(C)c(OC)c(C)c1)c(C)n2C(=O)c1ccc(Cl)cc1	-5%	5%
COc1nc(C(=O)NC2(c3ccccc3)CCC2)cc2ccccc12	4.5µM*	?
Nc1nccnc1C(=O)NCc1ccnc(OCc2ccccc2)c1	10µM*	22µM*
Cc1nc(C)c(-c2ccc(SCC(=O)Nc3ccc(C)c(F)c3)nn2)s1	2%	3%
CCOc1ccc(NC(=O)CC2C(=O)Nc3nc4ccccc4n32)cc1 (stereo unspecified)	-17%	-14%
COc1ccc(C2CC(=O)Nc3cc4c(cc32)OCO4)c(OC)c1 (stereo unspecified)	-7%	16%
O=S(Cc1cccc(F)c1)Cc1coc(-c2cccc(F)c2)n1 (stereo unspecified)	17%	17%
CNC(=O)c1c(NC(=O)c2nn(-c3ccc(Cl)cc3)ccc2=O)sc2c1CCCC2	1%	17%
SMILES	FMDV Renilla	FMDV FLuc
CCCCN(Cc1ccccc1)c1ccc(C(=O)O)cc1NS(=O)(=O)c1ccc(C)cc1C	37%	27%
COc1ccc(CNC(=O)c2nccnc2N)cc1OC	9%	6%
Cc1cccc(-n2nnnc2Sc2nnnn2-c2ccccc2)c1C	?	-27%
COc1ccc(-n2nc(C(=O)Nc3cccc(C)n3)c3c4ccccc4n(C)c3c2=O)cc1	-17%	-15%
CC(C)CN(CCNC(=O)c1cn(C)c2ccc(S(=O)(=O)N3CCOCC3)cc2c1=O)CC(C)C	-7%	-18%
CCOc1ccccc1NC(=O)NCc1ccc2c(c1)CCN2C(=O)c1ccccc1	7.1µM*	8.9µM*
O=C(CSc1ncnc2ccccc12)c1ccc2c(c1)OCCCO2	14µM*	-31%
O=C(Nc1nc(-c2ccncc2)cs1)c1ccc(S(=O)(=O)N2CCCCC2)cc1	-11%	5%
CNC(=O)c1cccc(OCc2coc(-c3cccc(F)c3)n2)c1	13µM*	-16%
COc1ccc2c(C)c(CCC(=O)NCc3ccc(S(=O)(=O)N(C)C)cc3)c(=O)oc2c1	-16%	-6%
Cc1ccc2[nH]cc(CCNC(=O)c3cccc(Cl)c3)c2c1	0%	-8%
CCCCOc1ccc(C(=O)NCCc2csc(-c3ccc(OC)cc3)n2)cc1	11µM*	13µM*
CC(=O)N1CCCc2ccc(NC(=O)c3ccc(C(F)(F)F)cc3)cc21	1%	3.2µM*
CC(=O)OC1CC(OC2C(O)CC(OC3C(O)CC(OC4CC(O)C5(C)C(CC[C@@H]6[C@@H]5CCC5(C)C(C7=CC(=O)OC7)CCC65O)C4)OC3C)OC2C)OC(C)C1O (stereo partly specified)	0.89µM*	0.56µM*
CC1OC(OC2C(O)CC(OC3C(O)CC(OC4CCC5(C)C(CC[C@@H]6[C@@H]5CCC5(C)C(C7=CC(=O)OC7)CCC65O)C4)OC3C)OC2C)CC(O)C1O (stereo partly specified)	0.56µM*	0.25µM*
Cc1cccn2cc(-c3cccc(NS(=O)(=O)c4ccc(Cl)c(Cl)c4)c3)nc12	129%	3%
CCC1CCCCN1S(=O)(=O)c1ccc(NC(=O)c2snnc2C)cc1 (stereo unspecified)	?	18µM*
Cc1ccc(NC(=O)Cc2coc3ccc(C(C)C)cc23)cc1Cl	-19%	?
COc1ccc(C(C)=O)cc1COc1ccccc1C#N	34%	21%
O=C(NCc1ccccc1Cl)c1cc2ccccc2oc1=O	-2%	31%
Cc1ccccc1NC(=O)c1sc2nc3c(cc2c1N)CN(C(C)C)CC3	14µM*	?
CCOc1ccc(Cn2c(CNS(=O)(=O)c3c(C)cc(C)cc3C)nc3cccnc32)cc1	230%	-6%
Cc1cc(C(C#N)c2ccc(Cl)cc2)c(Cl)cc1NC(=O)c1cc(I)cc(I)c1O (stereo unspecified)	11µM*	-31%[11.5 µM]
CC(=O)c1ccc(NC(=O)CSc2nnc(Cc3cccn3C)n2-c2ccc(F)cc2)cc1	160%	-4%
COc1ccc2c(c1)c(C(C)=O)c(C)n2CCc1ccc(OC)c(OC)c1	-6%	-3%
SMILES	FMDV Renilla	FMDV FLuc
Cc1ccc(OC(C)C(=O)Nc2nonc2-c2ccc(Br)cc2)cc1C (stereo unspecified)	-29%	-27%
COc1ccc(CCNC(=O)C(C)n2nc(C)c3c(C)n(-c4ccccc4)nc3c2=O)cc1OC (stereo unspecified)	9%	23%
C/C(=N/O)C1(C)N(O)C(C)(C)C(c2ccc(C)cc2)=[N+]1[O-] (stereo unspecified)	8%	19%
COc1ccc(-c2nc(CS(=O)CC(=O)NCc3ccc(C)cc3)c(C)o2)cc1OC (stereo unspecified)	20%	8%
COc1ccc(C(=O)C2CC(=O)Nc3c2c(C)nn3-c2cccc(C)c2C)cc1F (stereo unspecified)	-3%	-3%
Cc1ccccc1NC(=O)c1c(C)oc2ccc(O)c(CN3CCOCC3)c12	-15%	-17%
Cc1cc(C)c2cc(C(=O)N3CCC(C(=O)NCc4ccccc4)CC3)[nH]c2c1C	21%	14%
Cc1ccc(Cl)cc1-n1ncc2c(NC3CCCCC3)ncnc21	25µM*!	?
Cc1ccc(NC(=O)CCS(=O)(=O)c2cc3c4c(c2)CCN4C(=O)CC3)c(C)c1	-10%	-15%
CCOc1ccc(CN(CC)Cc2cc(=O)oc3ccc(OC)cc23)cc1	25µM*	?
CSc1ccc(CN(C)C(=O)CSc2nnc(COc3ccc(Cl)cc3)n2C)cc1	4µM*	10µM*
O=C(Nc1cccc(S(=O)(=O)N2CCOCC2)c1)c1ccc(OCc2cn3ccccc3n2)cc1	?	32µM*
CCOC(=O)CNC(=O)Nc1c(-c2cccnc2)[nH]c2ccccc12	1%	2%
Cc1nc2cc(NC(=O)c3cccc(Cl)c3)ccc2o1	-28%	0%
CC(C)(C)c1ccc2c(c1)OCCOCCOCCOCCO2	-24%	-11%
CCCc1cc(=O)oc2cc(C)cc(OCC(=O)NCCCn3ccnc3)c12	1%	4%
